From PubChem BioAssay
Shown are actives, neighbours in structure and some others; about 19% of the full set was active somewhere.
TDP1 cell CPT: growth inhibition of DT40 Tdp1-/-;hTDP1 cells with camptothecin (screen for TDP1 inhibitors) | chicken DT40 Tdp1-/-;hTDP1 cells + 20 nM CPT, ATP luminescence, 48 h | Potency, µM (series often up to 46.2 µM), inactives show at the top dose activity change, negative = growth inhibition, most hits filed as inhibitors | actives 12% (n = 420,000) | AID 686979; further: nearly all actives have a fitted effect of over 55% in size
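Chicken DT40 Tdp1-/- cells stably complemented with human TDP1 were seeded at 400 cells/well in medium containing 20 nM camptothecin, exposed to pin-transferred compounds, and grown at 37 °C for at least 48 hr. Viability was read as ATP luminescence.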
VP16 counter: counter-screen for ROR gamma inhibitors: Gal4-VP16 reporter | Drosophila S2 Gal4-VP16 UAS-luciferase, luminescence, 20 h | Potency, µM (doses to about 53.6 µM), for inactives: top-dose activity, negative = inhibition, usual class: inhibitors | actives 3.5% (n = 310,000);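 further: Gal4-VP16 expression switched on by copper sulfate through the metallothionein promoter; nearly all actives have a fitted effect of over 50% in size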
TDP1 block: inhibitors of human tyrosyl-DNA phosphodiesterase TDP1; Q9NUW8; recombinant TDP1, AlphaScreen DNA substrate cleavage; actives 0.28% (n = 350,000); Potency, µM (doses to about 130 µM), for inactives: at the highest dose activity change, negative = inhibition, most hits filed as inhibitors; further: nearly all actives have a fitted effect of over 40% in size
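E. coli-derived human Tdp1, 1 nM final. Cpd preinc 15 min RT; substrate 15 nM final, 5 min RT; AS bead mix 10 ug/ml final, 10 min RT. Signal loss = tyrosine-FITC cleavage. No-enzyme wells = max signal.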
DT40 TDP1 no CPT: qHTS for Inhibitors of human tyrosyl-DNA phosphodiesterase 1 (TDP1): qHTS in cells in absence of CPT; DT40 Tdp1-/- hTDP1 cells, no CPT, ATP luminescence, 48 h; Potency, µM (series often up to 46.2 µM), for inactives: at the top dose activity change, negative = growth inhibition, hits mostly inhibitors; actives 15% (n = 420,000); AID 686978, 2013; further: nearly all actives have a fitted effect of over 55% in size
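No-CPT arm: Tdp1-/-;hTDP1 DT40 cells (400/well) plus compounds, incubated ≥48 hr at 37 °C. Readout CellTiter-Glo luminescence.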
RORgamma inh: inhibitors of mouse ROR gamma transcriptional activity; P51450; actives 5.4% (n = 310,000); Potency, µM (top dose mostly 53.6 µM), for the others: at the top dose activity change, negative = inhibition, actives largely listed as inhibitors; Drosophila S2 Gal4-RORgamma UAS-luciferase reporter, 20 h; further: nearly all actives have a fitted effect of over 60% in size
Target sequence (P51450 whole entry, looked up, the tested form may be a part): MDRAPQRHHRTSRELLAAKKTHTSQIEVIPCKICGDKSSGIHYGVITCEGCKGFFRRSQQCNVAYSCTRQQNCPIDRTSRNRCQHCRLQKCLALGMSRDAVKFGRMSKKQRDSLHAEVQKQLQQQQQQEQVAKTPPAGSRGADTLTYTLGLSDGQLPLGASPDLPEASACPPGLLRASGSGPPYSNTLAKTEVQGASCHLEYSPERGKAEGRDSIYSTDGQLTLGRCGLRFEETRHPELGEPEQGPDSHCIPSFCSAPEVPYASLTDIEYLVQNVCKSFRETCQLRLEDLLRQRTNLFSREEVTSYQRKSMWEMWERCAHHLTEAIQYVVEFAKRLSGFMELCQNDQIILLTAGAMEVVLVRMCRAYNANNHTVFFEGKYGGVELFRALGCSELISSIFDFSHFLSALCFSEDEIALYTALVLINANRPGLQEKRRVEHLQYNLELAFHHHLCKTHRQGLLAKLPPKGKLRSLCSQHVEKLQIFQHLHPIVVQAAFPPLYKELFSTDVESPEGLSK
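Compounds are pin-transferred onto Drosophila Schneider cells expressing a copper-inducible Gal4–ROR gamma transactivation domain fusion. After 1 hr, copper sulfate is added to 700 uM final; luciferase is read 20 hr later.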
* = called active by the depositor; ? = inconclusive; . = no result shown; [ ] = remark or other dose. The call rests on the fitted dose curve; in most records, active means well fitted curve in the direction sought with a large enough effect; inconclusive means small, poorly fitted or top-dose-only effect, or another doubt; inactive means no such curve, though single readings can be large; an effect the other way counts as inactive or inconclusive. On the % scale 0 is the no-effect control and ±100 the full control effect; potency means the concentration at half of the fitted maximal effect.

SMILES	TDP1 cell CPT	VP16 counter	TDP1 block	DT40 TDP1 no CPT	RORgamma inh
Oc1ccc(CCc2ccccc2)c2cccnc12	.	.	-8%	.	.
O=C(CCC1CCCCC1)NCCN1C2=NC[C@H](Cc3ccccc3)N2C[C@H]1Cc1ccc(O)cc1	21µM*	?	8%	18µM*	17%
COc1cc2c(cc1OC)C(C)N(C(=O)c1cc3c(s1)-c1c(C)cccc1OC3)CC2 (centres undefined)	?	-4%	0%	16µM*	-14%
COc1ccc(OC)c(NC(=O)CSc2nnc(CNC(=O)c3ccco3)o2)c1	?	-5%	-1%	?	-5%
O=C(c1cn(CCOc2ccccc2F)c2ccccc12)C1CCCCC1	?	.	3%	16µM*	.
CCCCCCCN1CCC(=O)N([C@H](CO)CC(C)C)CC1	?	3%	.	23µM*	-8%
CC(=O)Nc1cc([N+](=O)[O-])cc(NC(C)=O)c1NC(C)=O	7.1µM*	.	.	?	.
CC(C)c1ccc(Nc2cc(C(=O)NC3CCCCC3)c3ccccc3n2)cc1	10µM*	.	2%	21µM*	.
CNC(=S)N(CCc1c(C)[nH]c2ccccc12)Cc1cc(OC)c(OC)c(OC)c1	?	?	7%	21µM*	?
NC(N)=Nc1nc(-c2ccccc2)c2cc(F)ccc2n1	21µM*	-8%	9%	12µM*	-27%
CCCCNC(=S)N=Nc1c(O)[nH]c2ccccc12	?	5.6µM*	11%	10µM*	2.2µM*
O=C(N/N=C/c1ccncc1)c1ccccn1	-11%	-3%	.	6%	24%
Cc1cc(C)c(C)c(S(=O)(=O)N2CCC(C(=O)Nc3ccccc3N3CCOCC3)CC2)c1C	?	-17%	-6%	15µM*	39%
COc1cnc(-c2ccccn2)nc1Sc1ccc(C)cc1	5.2µM*	10µM*	8%	3.3µM*	1.1µM*
NC(=O)C1(NC(=O)[C@@H]2CC3(CC(c4cccc(NC(=O)[C@@H]5CCC(=O)N5)c4)=NO3)CN2C(=O)Cc2ccc(C(F)(F)F)cc2)CC1 (some centres undefined)	8%	4%	4%	8%	-13%
Cc1ccccc1Cn1nnc2c(=O)[nH]c(C3CCN(C(=O)c4ccc(F)cc4)CC3)nc21	?	.	5%	?	.
CN(C)CCNC(=O)C1(C)Cc2c(-c3cccc(C(F)(F)F)c3)ccnc2O1 (centres undefined)	-73%	.	.	6.5µM*	.
CC(=O)c1ccccc1[N+](=O)[O-]	.	17%	5%	.	-3%
Cc1ccc(C(=O)N/N=C/c2ccc(-c3cccc(Cl)c3)o2)cn1	15µM*	7.1µM*	4%	15µM*	5µM*
COc1ccc(OC)c(-c2csc(NC(=O)C3COc4ccccc4O3)n2)c1 (centres undefined)	?	-2%	0%	16µM*	-10%
O=C(NC(=S)NNC(=O)[C@H]1C[C@@H]1c1ccccc1)c1cccc(F)c1	-29%	?	10%	-13%	11µM*
NC(=S)n1[nH]c(-c2ccc([N+](=O)[O-])cc2)c(N=Nc2cccc([N+](=O)[O-])c2)c1=O	?	2.5µM*	?	?	0.63µM*
CCCC(=O)Nc1ccc(NC(=O)C23CC4CC(CC(C4)C2)C3)cn1	?	5%	-4%	-24%	?
Cc1cc(-n2c(SCC(=O)NCCC3=CCCCC3)nc3n[nH]c(C)c3c2=N)ccc1Cl	16µM*	?	4%	8.2µM*	?
O=C(CN1CCC(n2nnc3cc(C(F)(F)F)ccc32)CC1)NCc1cccs1	?	22%	7%	?	6%
SMILES	TDP1 cell CPT	VP16 counter	TDP1 block	DT40 TDP1 no CPT	RORgamma inh
CN(C)C(=O)COc1ccccc1C(=O)OCC(=O)N(CCC#N)c1ccccc1	24%	.	.	-20%	.
CC(=O)ON1C(C)(C)CC(OC(=O)c2ccccc2)CC1(C)C	21µM*	1%	4%	-27%	-23%
CCOC(=O)C1=C(C)N=C2SCCC(=O)N2[C@@H]1c1cccs1	11%	5%	1%	-23%	-18%
O=C(c1ccccc1C(=O)N1CCN(c2ccccc2F)CC1)N1CCN(c2ccccc2F)CC1	18µM*	1%	2%	?	13%
COc1ccc(N(C(=O)c2ccco2)C(C(=O)NC2CCCC2)c2ccc(N(C)C)cc2)cc1OC (centres undefined)	0%	?	2%	3%	-5%
CN(C)S(=O)(=O)c1ccc2oc(SCC(N)=O)nc2c1	-19%	17%	0%	0%	4%
COc1cc(OC)cc(C(=O)NC(C)CNc2ccc(Cl)cc2[N+](=O)[O-])c1 (centres undefined)	?	3%	.	8.2µM*	16%
CC(=O)NCCNc1nc2cc(-c3cccc(C(F)(F)F)c3)sc2c(=O)n1C	?	.	.	-26%	.
CCC1=NN(C(=O)Cc2ccc([N+](=O)[O-])cc2)C(O)(C(C)(C)C)C1 (centres undefined)	-14%	-9%	2%	-22%	8.9µM*
O=[N+]([O-])c1ccc(OC/C=C2\Oc3ccc([N+](=O)[O-])cc3C2N2CCOCC2)cc1 (centres undefined)	?	10%	3%	23µM*	43%
COc1ccc2c(c1)c(CC(=O)OCC(=O)N(C)C)c(C)n2C(=O)c1ccc(Cl)cc1	7%	15%	.	-14%	-8%
FC(F)(F)c1cccc(NC(=S)NCCc2ccccn2)c1	?	11µM*	5%	?	4µM*
CCOc1cc(/C=C2\SC(=O)N(CC(=O)Nc3ccccc3F)C2=O)cc([N+](=O)[O-])c1O	8.2µM*	-3%	7%	21µM*	14%
Cc1cc(C)nc(N2CCC(C(=O)NNC(=O)c3ccc(Cl)cc3)CC2)n1	-17%	-2%	1%	-2%	13%
C=CC[C@@H](CC(=O)NCCO)C(=O)N[C@@H](C)COC(=O)[C@@H](CC=C)Cc1ccc(F)cc1	3%	.	1%	-2%	.
Cn1ncc2c(NCc3cccc(Cl)c3)ncnc21	15µM*	.	5%	?	.
O=C(O)c1cccc(-n2cccc2/C=C\[N+](=O)[O-])c1	0%	?	.	-21%	?
COc1ccc(S(=O)(=O)N2CCN(c3ccccc3)CC2)cc1	1%	-13%	-3%	-2%	14%
COc1cc(OC)c(C(=O)O/N=C(\N)c2cccc(C)c2)cc1OC	21µM*	-19%	.	?	-10%
COC(=O)CC1Oc2ccc(F)cc2-n2cc(-c3ccc(Cl)cc3)nc21 (centres undefined)	9.2µM*	.	6%	4.1µM*	.
O=C(Nc1cccc(Cl)c1)Nc1csc([N+](=O)[O-])c1	2.9µM*	?	2%	2.3µM*	-13%
Cc1cc(NC(=O)c2ccco2)cc(-c2nc3cc(Cl)ccc3o2)c1O	18µM*	.	7%	12µM*	.
COc1ccccc1C(C[N+](=O)[O-])c1c(N)n(C)c(=O)n(C)c1=O (centres undefined)	3.7µM*	14µM*	-4%	2.3µM*	?
COc1cccc(CN2CCN(Cc3nc(-c4cccc(F)c4F)oc3C)CC2=O)c1	-11%	-11%	-2%	-30%	4%
